Records with an inconclusive call do not appear. Activity calls are given as the source filed them. Unless noted, calls follow the shape of the full dose curve.
system: not listed separately; test: qHTS assay to identify small molecule antagonists of the sonic hedgehog signaling (Shh) pathway (AID 1259369); conditions: NIH/3T3 Gli1-Luc reporter, Shh antagonist, luminescence 24 h; series mostly up to 92.4 µM; activity change, negative = inhibition: at the top concentration; also: nearly all actives have a fitted effect of over 45% in size; also: potency is read from the fitted curve at half-maximal effect
Procedure, shortened: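 Screening used 3T3Gli1-Luc cells at 2,000 per well, compounds delivered in DMSO, and conditioned medium as agonist stimulus; plates incubated 24hr at 37 C and 5% CO2 before a 30min luciferase step.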
% is scaled to controls: 0 for no effect and ±100 for the full control effect.

SMILES | Potency | activity change, negative = inhibition
CC[C@]1(O)C[C@H]2CN(CCc3c([nH]c4ccccc34)[C@@](C(=O)OC)(c3cc4c(cc3OC)N(C=O)[C@H]3[C@@](O)(C(=O)OC)[C@H](OC(C)=O)[C@]5(CC)C=CCN6CC[C@]43[C@@H]65)C2)C1 | 0.0266 µM (active) | 
CN1C(=O)N(c2ccccc2Br)Cc2cnc(Nc3ccc4c(c3)OCC(CO)O4)nc21 (stereo unspecified) | 6.86 µM (active) | 
CCOC(=O)c1ccccc1C(=C1C=C(Br)C(=O)C(Br)=C1)c1cc(Br)c(O)c(Br)c1 |  | -17.4% [at 42.5 µM] (inactive)
CCOC(=O)[C@H](CCc1ccccc1)N[C@@H](C)C(=O)N(CC(=O)O)C1Cc2ccccc2C1 |  | -1.74% [at 42.5 µM] (inactive)
CC(=O)NC1(c2cccc(F)c2)CCN(CC[C@@]2(c3ccc(Cl)c(Cl)c3)CN(c3ccccc3)C(=O)CO2)CC1 | 24.4 µM (active) | 
Brc1cc2ccccc2c2ccccc12 |  | 5.63% (inactive)
O=C1c2ccccc2C(=O)N1CCc1noc(-c2ccc(CN3CCCCCC3)s2)n1 | 22.3 µM (active) | 
OCCN1CCN(CCCN2c3ccccc3Sc3ccc(Cl)cc32)CC1 | 11.9 µM (active) | 
CCCCCC#CC(=O)OC |  | -20.2% (inactive)
Nc1nc2ccc([N+](=O)[O-])cc2s1 | 48.6 µM (active) | 
C[C@H]1c2cccc(O)c2C(O)=C2C(=O)[C@]3(O)C(O)=C(C(N)=O)C(=O)[C@@H](N(C)C)[C@@H]3[C@@H](O)[C@@H]21 |  | 10.8% [at 42.5 µM] (inactive)
CN1CC(=O)N2[C@H](c3ccc4c(c3)OCO4)c3[nH]c4ccccc4c3C[C@@H]2C1=O |  | 21.4% [at 42.5 µM] (inactive)
COc1cc(N)c(Cl)cc1C(=O)NC1CCN(CCCOc2ccc(F)cc2)CC1OC (stereo unspecified) | 2.66 µM (active) | 
O=C=Nc1ccc(Cl)c(Cl)c1 |  | -17.5% (inactive)
N#[N+]c1ccc2c(S(=O)(=O)[O-])cccc2c1O |  | 6.41% (inactive)
CN1CCCC(n2nc(Cc3ccc(Cl)cc3)c3ccccc3c2=O)CC1 (stereo unspecified) | 2.66 µM (active) | 
Cc1ccc(Cl)c(Nc2ccccc2C(=O)O)c1Cl |  | 7.69% [at 42.5 µM] (inactive)
CCOC(=O)c1ccc(OCCN2C[C@H](O)[C@@H](O)[C@H](O)[C@H]2CO)cc1 |  | 11.8% [at 42.5 µM] (inactive)
CC1(C)S[C@@H]2[C@H](NC(=O)C(c3ccccc3)S(=O)(=O)O)C(=O)N2[C@H]1C(=O)O (stereo partly specified) |  | 20.1% [at 42.5 µM] (inactive)
Cc1cccc(O)c1N | 15.5 µM (active) | 
O=C(OCC(O)CO)c1ccccc1Nc1ccnc2cc(Cl)ccc12 (stereo unspecified) | 7.5 µM (active) | 
C=C(C)[C@@H]1CCC2=CCC[C@@H](C)[C@]2(C)C1 | 24.3 µM (active) | 
CC(C)C[C@H](NC(=O)[C@H](CCc1ccccc1)NC(=O)CN1CCOCC1)C(=O)N[C@@H](Cc1ccccc1)C(=O)N[C@@H](CC(C)C)C(=O)[C@@]1(C)CO1 | 0.0119 µM (active) | 
O=[N+]([O-])c1cc(C2CCCCC2)c(O)c([N+](=O)[O-])c1 | 1.08 µM (active) | 
CCOC(C)=O |  | 25.3% (inactive)
C1C[C@@H]2[C@H]3CC[C@H](C3)[C@@H]2C1 |  | 13.8% (inactive)
O=C(O)c1cccc(-c2noc(-c3ccccc3F)n2)c1 | 0.237 µM (active) | 
COc1cc(C(=O)NC2CCN(C)CC2)ccc1Nc1ncc2c(n1)N(C1CCCC1)CC(F)(F)C(=O)N2C | 0.112 µM (active) | 
COc1ccccc1Oc1c(NS(=O)(=O)c2ccc(C(C)(C)C)cc2)nc(-c2ncccn2)nc1OCCO | 15 µM (active) | 

target: Estrogen receptor beta (Homo sapiens) (UniProt Q92731); test: qHTS assay to identify small molecule agonists of the estrogen receptor beta (ER-beta) signaling pathway (AID 1259377; active = well fitted activation curve with a large enough effect in the signal ratio in the repeat runs, not every such curve was filed as active; the % refers to the signal ratio); conditions: ER-beta-UAS-bla HEK293T, beta-lactamase FRET ratio, 16 h; series mostly up to 92.4 µM; activation: at the top concentration
Procedure, shortened: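 ER-beta-UAS-bla HEK293T (GripTite) cells carrying a UAS-driven beta-lactamase reporter, in medium with 2% charcoal-stripped FBS, were exposed to compounds for 16 hr at 37C; LiveBLAzer B/G FRET substrate was then added and fluorescence read after 2 hours at room temperature.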

Sequence of Estrogen receptor beta (Homo sapiens) (Q92731 whole entry, looked up): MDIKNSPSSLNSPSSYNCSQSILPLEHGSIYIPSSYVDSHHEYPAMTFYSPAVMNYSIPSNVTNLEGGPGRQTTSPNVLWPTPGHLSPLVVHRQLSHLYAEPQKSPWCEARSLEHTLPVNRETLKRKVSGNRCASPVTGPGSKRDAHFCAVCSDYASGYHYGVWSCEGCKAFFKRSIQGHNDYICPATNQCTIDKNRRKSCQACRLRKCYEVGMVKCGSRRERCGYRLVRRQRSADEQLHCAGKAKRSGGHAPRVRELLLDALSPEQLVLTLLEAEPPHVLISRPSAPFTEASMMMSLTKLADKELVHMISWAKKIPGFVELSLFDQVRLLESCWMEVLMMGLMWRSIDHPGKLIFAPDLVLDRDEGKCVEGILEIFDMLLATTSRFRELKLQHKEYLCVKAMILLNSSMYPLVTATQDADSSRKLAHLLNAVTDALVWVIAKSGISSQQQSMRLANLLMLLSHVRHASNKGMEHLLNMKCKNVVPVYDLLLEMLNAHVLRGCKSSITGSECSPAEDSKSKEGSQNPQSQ

SMILES | activation
C=CC(=O)[O-].C=CC(=O)[O-].[Zn+2] | -0.219% (inactive)
CN(C(=O)CN(CCO)CC(=O)N(C)C(C)(C)Cc1ccccc1)C(C)(C)Cc1ccccc1 | -0.164% [at 42.5 µM] (inactive)
CN1CCCN=C1COC(=O)C(O)(c1ccccc1)C1CCCCC1 (stereo unspecified) | 1.15% [at 42.5 µM] (inactive)
CCC(=O)C1CC(C(C)C)CC=C1C (stereo unspecified) | -1.82% (inactive)
C=C1c2cccc(O)c2C(O)=C2C(=O)[C@]3(O)C(O)=C(C(N)=O)C(=O)[C@@H](N(C)C)[C@@H]3[C@@H](O)[C@H]12 | -0.129% [at 42.5 µM] (inactive)
CC/C=C1/OC(=O)c2ccccc21 | -0.393% (inactive)
CC1=C(Br)C(=O)C(Br)=C/C1=C(/c1ccccc1S(=O)(=O)O)c1cc(Br)c(O)c(Br)c1C | -0.277% [at 42.5 µM] (inactive)
C/C=C/C=C/C=O | -2.04% (inactive)
OCCOCC#CCOCCO | 10.5% (inactive)
O=c1[nH]ncc2ccccc12 | 1.45% (inactive)
CC(CCC(=O)O)C(=O)O (stereo unspecified) | -2.39% (inactive)

target: Estrogen receptor beta (Homo sapiens) (UniProt Q92731); test: qHTS assay to identify small molecule antagonists of the estrogen receptor beta (ER-beta) signaling pathway (AID 1259378; active = well fitted inhibition curve with a large enough effect in the signal ratio in the repeat runs, not every such curve was filed as active; the % refers to the signal ratio); conditions: ER-beta-UAS-bla HEK293T, beta-lactamase FRET ratio, 16 h; series mostly up to 92.4 µM; activity, negative = inhibition: at the top concentration
Procedure, shortened: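 Antagonist mode: compounds added to beta-lactamase reporter HEK293T ER-beta-UAS cells stimulated with E2 (1nM final), 16 hr at 37C. LiveBLAzer B/G FRET substrate, 2 hours room temperature, fluorescence read-out.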

SMILES | activity, negative = inhibition
C=CC(=O)[O-].C=CC(=O)[O-].[Zn+2] | 1.52% (inactive)
CN(C(=O)CN(CCO)CC(=O)N(C)C(C)(C)Cc1ccccc1)C(C)(C)Cc1ccccc1 | -4.94% [at 42.5 µM] (inactive)
CN1CCCN=C1COC(=O)C(O)(c1ccccc1)C1CCCCC1 (stereo unspecified) | -2.03% [at 42.5 µM] (inactive)
CCC(=O)C1CC(C(C)C)CC=C1C (stereo unspecified) | 9.87% (inactive)
C=C1c2cccc(O)c2C(O)=C2C(=O)[C@]3(O)C(O)=C(C(N)=O)C(=O)[C@@H](N(C)C)[C@@H]3[C@@H](O)[C@H]12 | -23.3% [at 42.5 µM] (inactive)
CC/C=C1/OC(=O)c2ccccc21 | -1.12% (inactive)
CC1=C(Br)C(=O)C(Br)=C/C1=C(/c1ccccc1S(=O)(=O)O)c1cc(Br)c(O)c(Br)c1C | 9.07% [at 42.5 µM] (inactive)
C/C=C/C=C/C=O | 1.29% (inactive)
OCCOCC#CCOCCO | -5.03% (inactive)
O=c1[nH]ncc2ccccc12 | 2.69% (inactive)
CC(CCC(=O)O)C(=O)O (stereo unspecified) | 6.99% (inactive)

Source: PubChem BioAssay (Tox21)
